# Data: the supplement of paper PMC6897291
# Structures can show the parent of a compound that is named as a salt.
# How the values were obtained:
# [1] = system: U-2932; assay: growth inhibition by drug alone (1 - RLU/untreated control) (fraction); higher = stronger inhibition; details: 177Lu-lilotomab satetraxetan 0 ug/ml
# How it was run: (§1)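 Growth inhibition was calculated from RealTime-Glo RLU against untreated no-drug wells. Values equal 1 − RLU/mean of 48 untreated no-drug wells per plate, read daily from day 3 after 1 h at 37°C. RIVA and U-2932 cells, with or without 18 h pretreatment by a radiolabelled anti-CD37 antibody conjugate (~600 MBq/mg; 0.5 µg/ml RIVA, 1 µg/ml U-2932), were washed and plated at 3,000 cells/well on compound-printed plates at 10/100 nM (RIVA) or 10/1,000 nM (U-2932).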
# [2] = system: RIVA; assay: as above; details: 177Lu-lilotomab satetraxetan 0 ug/ml
# How it was run: as §1
# [3] = system: U-2932; assay: growth inhibition by drug plus 177Lu-lilotomab satetraxetan (1 - RLU/untreated control) (fraction); higher = stronger inhibition; details: 177Lu-lilotomab satetraxetan 1 ug/ml
# How it was run: as §1
# [4] = system: RIVA; assay: as above; details: 177Lu-lilotomab satetraxetan 0.5 ug/ml
# How it was run: as §1
Structure (SMILES),"growth inhibition by drug alone ([1]; 10 nM, time (day): 3)","growth inhibition by drug alone ([1]; 10 nM, time (day): 4)","growth inhibition by drug alone ([1]; 10 nM, time (day): 5)","growth inhibition by drug alone ([1]; 10 nM, time (day): 6)","growth inhibition by drug alone ([1]; 1000 nM, time (day): 3)","growth inhibition by drug alone ([1]; 1000 nM, time (day): 4)","growth inhibition by drug alone ([1]; 1000 nM, time (day): 5)","growth inhibition by drug alone ([1]; 1000 nM, time (day): 6)","growth inhibition by drug alone ([2]; 10 nM, time (day): 3)","growth inhibition by drug alone ([2]; 10 nM, time (day): 4)","growth inhibition by drug alone ([2]; 10 nM, time (day): 5)","growth inhibition by drug alone ([2]; 10 nM, time (day): 6)","growth inhibition by drug alone ([2]; 100 nM, time (day): 3)","growth inhibition by drug alone ([2]; 100 nM, time (day): 4)","growth inhibition by drug alone ([2]; 100 nM, time (day): 5)","growth inhibition by drug alone ([2]; 100 nM, time (day): 6)","growth inhibition by drug plus 177Lu-lilotomab satetraxetan ([3]; 10 nM, time (day): 3)","growth inhibition by drug plus 177Lu-lilotomab satetraxetan ([3]; 10 nM, time (day): 4)","growth inhibition by drug plus 177Lu-lilotomab satetraxetan ([3]; 10 nM, time (day): 5)","growth inhibition by drug plus 177Lu-lilotomab satetraxetan ([3]; 10 nM, time (day): 6)","growth inhibition by drug plus 177Lu-lilotomab satetraxetan ([3]; 1000 nM, time (day): 3)","growth inhibition by drug plus 177Lu-lilotomab satetraxetan ([3]; 1000 nM, time (day): 4)","growth inhibition by drug plus 177Lu-lilotomab satetraxetan ([3]; 1000 nM, time (day): 5)","growth inhibition by drug plus 177Lu-lilotomab satetraxetan ([3]; 1000 nM, time (day): 6)","growth inhibition by drug plus 177Lu-lilotomab satetraxetan ([4]; 10 nM, time (day): 3)","growth inhibition by drug plus 177Lu-lilotomab satetraxetan ([4]; 10 nM, time (day): 4)","growth inhibition by drug plus 177Lu-lilotomab satetraxetan ([4]; 10 nM, time (day): 5)","growth inhibition by drug plus 177Lu-lilotomab satetraxetan ([4]; 10 nM, time (day): 6)","growth inhibition by drug plus 177Lu-lilotomab satetraxetan ([4]; 100 nM, time (day): 3)","growth inhibition by drug plus 177Lu-lilotomab satetraxetan ([4]; 100 nM, time (day): 4)","growth inhibition by drug plus 177Lu-lilotomab satetraxetan ([4]; 100 nM, time (day): 5)","growth inhibition by drug plus 177Lu-lilotomab satetraxetan ([4]; 100 nM, time (day): 6)"
COc1cc2ncnc(Nc3ccc(F)c(Cl)c3)c2cc1NC(=O)/C=C/CN1CCCCC1,-0.101,-0.0931,-0.078,0.0128,-0.222,-0.156,-0.164,-0.0283,-0.299,-0.339,-0.376,-0.409,-0.261,-0.3,-0.331,-0.346,-0.0733,-0.0275,0.0218,0.0574,-0.26,-0.16,-0.0838,0.0995,0.446,0.525,0.55,0.538,0.262,0.366,0.387,0.392
COC(=O)c1ccc2c(C(=Nc3ccc(N(C)C(=O)CN4CCN(C)CC4)cc3)c3ccccc3)c(O)[nH]c2c1 [BIBF1120 (Vargatef)],-0.0536,-0.0365,-0.0213,0.0413,-0.121,-0.0853,-0.113,-0.173,-0.119,-0.148,-0.188,-0.27,-0.285,-0.322,-0.347,-0.414,-0.06,-0.0397,-0.00235,0.146,-0.172,-0.0703,-0.0418,-0.00489,0.292,0.437,0.461,0.479,0.251,0.362,0.366,0.375
Cc1ccc(F)c(NC(=O)Nc2ccc(-c3cccc4[nH]nc(N)c34)cc2)c1 [Linifanib (ABT-869)],0.0297,0.0175,-0.00657,0.043,0.133,0.146,0.103,0.0811,-0.11,-0.109,-0.157,-0.289,0.0372,0.000859,-0.0495,-0.102,0.0166,0.0206,0.0473,0.197,0.0768,0.108,0.147,0.253,0.454,0.546,0.574,0.585,0.515,0.54,0.546,0.517
CS(=O)(=O)c1ccc(C(=O)Nc2ccc(Cl)c(-c3ccccn3)c2)c(Cl)c1 [Vismodegib (GDC-0449)],0.11,0.072,-0.091,-0.101,0.0775,0.075,0.0248,0.00134,0.089,0.121,0.101,-0.0572,-0.253,-0.16,-0.186,-0.299,0.055,0.116,0.202,0.219,0.117,0.138,0.194,0.297,0.631,0.647,0.682,0.672,0.538,0.568,0.591,0.608
FC(F)c1nc2ccccc2n1-c1nc(N2CCOCC2)nc(N2CCOCC2)n1,0.143,0.0834,0.0466,0.0263,0.437,0.399,0.349,0.367,0.208,0.164,0.161,0.106,0.823,0.782,0.766,0.718,0.0955,0.119,0.149,0.22,0.282,0.348,0.331,0.393,0.45,0.529,0.568,0.572,0.763,0.779,0.782,0.761
CCn1c(-c2nonc2N)nc2cnc(Oc3cccc(NC(=O)c4ccc(OCCN5CCOCC5)cc4)c3)cc21,-0.134,-0.155,-0.145,-0.41,0.0463,0.0519,0.129,0.357,-0.232,-0.237,-0.286,-0.351,-0.202,-0.237,-0.215,-0.241,-0.198,-0.145,-0.0619,0.0328,0.279,0.292,0.374,0.603,0.46,0.522,0.558,0.578,0.439,0.515,0.547,0.569
COc1cccc2c1C(=O)c1c(O)c3c(c(O)c1C2=O)C[C@@](O)(C(C)=O)C[C@@H]3O[C@H]1C[C@H](N)[C@H](O)[C@H](C)O1 [Daunorubicin HCl (Daunomycin HCl)],0.144,0.147,0.0841,0.0306,0.971,0.975,0.98,0.983,0.109,0.134,0.15,0.0495,0.569,0.743,0.857,0.915,0.21,0.265,0.341,0.415,0.978,0.982,0.984,0.987,0.833,0.844,0.868,0.902,0.87,0.915,0.94,0.96
CN1CCN(c2ccc3nc(-c4c(N)c5c(F)cccc5[nH]c4=O)[nH]c3c2)CC1 [Dovitinib (TKI-258)],0.12,0.0504,-0.004,-0.0165,0.0669,-0.0112,-0.0673,-0.128,0.0921,0.0422,-0.0205,-0.168,-0.156,-0.0867,-0.188,-0.316,0.0639,0.0792,0.118,0.243,0.0496,0.031,0.0265,0.126,0.421,0.501,0.522,0.53,0.358,0.399,0.413,0.411
Cc1cccc(-c2nn3c(c2-c2ccnc4ccc(C(N)=O)cc24)CCC3)n1,-0.0698,-0.0435,-0.0298,0.0787,-0.0166,-0.0114,-0.0422,-0.0441,-0.233,-0.26,-0.269,-0.342,-0.0721,-0.126,-0.16,-0.229,-0.116,-0.0664,-0.0409,0.0836,0.0167,0.0206,-0.00167,0.117,0.371,0.487,0.502,0.523,0.372,0.444,0.459,0.437
O=C(O)CCCc1ccccc1 [4-Phenylbutyrate],0.0701,0.0509,0.00363,-0.192,0.0343,0.0446,-0.0113,-0.154,-0.0798,-0.0476,-0.148,-0.516,-0.401,-0.277,-0.308,-0.483,0.0355,0.105,0.141,0.163,0.0377,0.0642,0.124,0.195,0.43,0.538,0.547,0.56,0.419,0.5,0.507,0.511
COc1ccccc1OCC(O)CN1CCN(CC(=O)Nc2c(C)cccc2C)CC1 (stereo unspecified) [Ranolazine (Ranexa)],0.0363,0.0222,-0.0749,-0.119,-0.0415,-0.0106,-0.0786,-0.23,0.0348,-0.0338,-0.102,-0.328,-0.11,-0.146,-0.161,-0.223,-0.0197,0.00637,0.00274,0.118,-0.0847,8.82e-05,-0.0142,-0.000571,0.412,0.527,0.544,0.551,0.294,0.438,0.446,0.418
CN1CCN(CCOc2cc(OC3CCOCC3)c3c(Nc4c(Cl)ccc5c4OCO5)ncnc3c2)CC1 [Saracatinib (AZD0530)],0.0465,0.00941,-0.0204,-0.381,-0.139,-0.146,-0.173,-0.33,-0.108,-0.164,-0.326,-0.893,-0.52,-0.418,-0.423,-0.554,-0.0675,-0.00671,0.0506,0.0536,-0.174,-0.108,-0.0137,0.1,0.366,0.494,0.508,0.537,0.458,0.536,0.549,0.544
CCN(CC)CCNC(=O)c1c(C)[nH]c(/C=C2\C(=O)Nc3ccc(F)cc32)c1C [Sunitinib Malate (Sutent)],0.0107,0.0161,-0.0625,-0.274,-0.0117,-0.00484,-0.0741,-0.207,-0.117,-0.163,-0.216,-0.511,-0.295,-0.315,-0.325,-0.492,-0.0903,-0.0528,-0.026,0.0273,-0.0792,-0.017,-0.0458,-0.033,0.291,0.452,0.477,0.49,0.257,0.374,0.387,0.364
O=C(O)CCc1ccc(NCc2cccc(Oc3ccccc3)c2)cc1,-0.00379,-0.0257,-0.0189,-0.0582,-0.0179,-0.0506,-0.13,-0.129,-0.138,-0.183,-0.212,-0.37,-0.259,-0.306,-0.351,-0.547,-0.0541,0.038,0.0596,0.0671,-0.0069,0.0299,0.0402,0.126,0.476,0.546,0.562,0.557,0.432,0.527,,
